Screening results as filed in PubChem BioAssay.
Only some compounds are listed: those with a hit (about 9.9% of all), similar ones and a draw of the others.
KDM4E inh – JMJD2E (human) inhibition; B2RXH2; JMJD2E catalytic domain, FDH-coupled NADH fluorescence (FDH is formaldehyde dehydrogenase); Potency, µM (highest dose often 57.1 µM), without a hit: at the highest dose activity change, negative = inhibition, actives largely listed as inhibitors; 230,000 tested, 1.6% active; active = well fitted inhibition curve with a large enough effect, not every such curve was filed as active; inconclusive = small, poorly fitted or top-dose-only effect, or another doubt; inactive = no such curve, though single readings can be large or run the other way;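 also: 0% = wells with enzyme and -100% = buffer wells without enzyme; nearly all actives have a fitted effect of over 50% in size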
Tau ThT inhib – tau fibrillization inhibition (ThT binding); 270,000 tested, 2.1% active; P10636; recombinant tau K18 P301L, heparin-induced fibrillization, ThT fluorescence; Potency, µM (titrated, usually from 57.4 µM), without a hit: top-dose activity, negative = inhibition, most hits filed as inhibitors; also: nearly all actives have a fitted effect of over 55% in size
Target sequence (P10636 561-689 P618L limits assumed): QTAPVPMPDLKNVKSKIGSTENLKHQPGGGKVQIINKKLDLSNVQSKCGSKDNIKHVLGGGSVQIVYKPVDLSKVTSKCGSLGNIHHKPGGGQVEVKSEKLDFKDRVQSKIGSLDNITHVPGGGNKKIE
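Aggregation was driven by heparin (20 uM final) acting on recombinant tau […] bearing P301L in 100 mM sodium acetate pH 7; fibrils were detected with Thioflavin T.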
Tau fibril FP – inhibitors of human tau fibril formation; K18 P301L tau heparin fibrillization, Alexa594 FP, 6 h; AID 1468; Potency, µM (doses to about 57.7 µM), inactives show at the top dose activity, negative = inhibition, usual class: inhibitors; P10636; 280,000 tested, 0.39% active; also: nearly all actives have a fitted effect of over 55% in size
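Steps: dispense K18 P301L tau (15 uM plus 0.24 uM Alexa 594 tracer, final) in pH 7 sodium acetate; add compound; add heparin (20 uM final); incubate 6 hr, 37 C; add ThT (30 uM final); after 1 hr ambient, read FP.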
Tau fluor cs – counter-screen for tau fibril formation inhibitors; tau K18 P301L Alexa594 fluorescence, heparin fibrillization; AID 1463; 280,000 tested, 0.93% active; Potency, µM (top dose mostly 57.7 µM), without a hit: at the highest dose activity change, negative = decrease; also: nearly all actives have a fitted effect of over 55% in size
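Human tau K18 P301L (15 uM unlabeled, 0.24 uM Alexa 594-labeled) in 100 mM sodium acetate pH 7 with 20 uM heparin, 6 hr at 37 C. ThT 30 uM added, 1 hr ambient; Alexa 594 FP and total fluorescence read at 555/632 nm.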
HPGD block – inhibitors of human 15-hydroxyprostaglandin dehydrogenase (HPGD) | Potency, µM, without a hit: at the top dose activity change, negative = inhibition, hits mostly inhibitors | 150,000 tested, 4.3% active | purified HPGD, NADH fluorescence kinetic, PGE2 substrate | AID 894; active = well fitted inhibition curve with a large enough effect, not every such curve was filed as active; inconclusive = small, poorly fitted or top-dose-only effect, or another doubt; inactive = no such curve, though single readings can be large or run the other way
Target sequence (P15428 whole entry, looked up): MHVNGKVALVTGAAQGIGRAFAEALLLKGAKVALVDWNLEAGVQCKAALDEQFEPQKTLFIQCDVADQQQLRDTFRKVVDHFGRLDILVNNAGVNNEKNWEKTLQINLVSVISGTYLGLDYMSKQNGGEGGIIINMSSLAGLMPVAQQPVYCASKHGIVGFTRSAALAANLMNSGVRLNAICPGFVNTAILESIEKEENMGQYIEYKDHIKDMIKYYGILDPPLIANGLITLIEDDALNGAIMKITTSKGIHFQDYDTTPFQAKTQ
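20 nM HPGD preincubated 15 min at room temperature with compound in 50 mM Tris-HCl pH 8, 0.01% Tween 20. Started with 1 mM NAD+ and 30 uM prostaglandin E2; NADH fluorescence (360/450 nm) read 5 times over 30-s intervals, last minus first.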
ALDH1A1 block – inhibitors of human aldehyde dehydrogenase 1A1; P00352; Purified ALDH1A1, NADH fluorescence, propionaldehyde substrate; Potency, µM (series often up to 75.3 µM), for inactives: at the highest dose activity, negative = inhibition, hits mostly inhibitors; 220,000 tested, 7.3% active; AID 1030; active = well fitted inhibition curve with a large enough effect, not every such curve was filed as active; inconclusive = small, poorly fitted or top-dose-only effect, or another doubt; inactive = no such curve, though single readings can be large or run the other way;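 also: plate controls were no enzyme wells and a reference inhibitor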
* marks the source's active call; other numbers are inactive results; ? = inconclusive; / = not tested or not shown; [ ] = remark or other dose. Unless noted, calls follow the shape of the dose curve; as a rule, active = well fitted curve in the direction sought with a large enough effect; inconclusive = small, poorly fitted or top-dose-only effect, or another doubt; inactive = no such curve, though single readings can be large; an effect the other way counts as inactive or inconclusive. Unless noted, % is scaled to controls: 0 for no effect and ±100 for the full control effect; potency is read from the fitted curve at half-maximal effect.

SMILES	KDM4E inh	Tau ThT inhib	Tau fibril FP	Tau fluor cs	HPGD block	ALDH1A1 block
COc1ccc(C)cc1NC(=O)CSc1nnc(-c2ccc(Br)cc2)o1	0%	-3%	-9%	-12%	-15%	?
CCn1c(CN2CCOCC2)nc2cc(NC(=O)c3ccccc3[N+](=O)[O-])ccc21	/	5%	6%	2%	/	/
COc1cc(-c2nnn(CC(=O)Nc3ccc(OC(F)(F)F)cc3)n2)cc(OC)c1OC	/	-3%	18µM*	?	/	/
O=C(Nc1ccc(-c2csc(Nc3ccccc3)n2)cc1)c1cc([N+](=O)[O-])cc(C(F)(F)F)c1	-3%	3.5µM*	0%	4µM*[quencher]	/	/
O=C(c1ccncc1)c1ccc(N2CCN(C3CC(=O)N(Cc4ccccc4)C3=O)CC2)cc1 (centres undefined)	-5%	?	-8%	-7%	-12%	-11%
COc1ccc(NC(=O)NC2COc3ccccc3C2)cc1Cl (centres undefined)	/	-2%	8%	-8%	/	/
O=C(NCc1cccs1)C12CC3CC(CC(C3)C1)C2	4%	-3%	2%	-5%	/	-5%
CCN1C(=O)/C(=C/C=C2/CCCN2C)OC1=S	11µM*	?	-12%	-23%	/	2.8µM*
CC(C)c1ccc(C2NC(=S)NC3=C2C(=O)CC(C)(C)C3)cc1 (centres undefined)	-2%	-15%	4%	-12%	-11%	2µM*
NCCSCCc1ccccc1	/	/	/	/	-6%	7%[13.5 µM]
CCN(CC)S(=O)(=O)c1ccc(NC(=O)c2nn(C)c3c2CSc2ccccc2-3)cc1	/	-3%	1%	-8%	/	/
Cc1ccc(C)c(NC(=O)Cc2nc(CCl)cs2)c1	-6%	-15%	3%	-11%	-7%	?
CC[C@H]1CN(C)[C@H]2Cc3c([nH]c4ccccc34)C(=O)C[C@H]1[C@H]2C(=O)OC	/	/	/	/	-14%	?
CCCCCn1c(=O)c(-c2nc3ccccc3[nH]2)c(O)c2ccccc21	?	-9%	3%	-6%	/	?
CCOC(=O)c1c(C)[nH]c(C(=O)C(C)Cl)c1C (centres undefined)	1%	1%	7%	5%	/	22µM*
O=C(Nc1ccc(Cl)cc1)Nc1ccccc1Sc1ncc([N+](=O)[O-])s1	-16%	/	?	?	/	/
NC(=S)N/N=C/c1coc2cc(Br)ccc2c1=O	-5%	16µM*	-12%	?	/	2µM*
C=CCN1C(=O)/C(=C\c2cc(Br)c(OCc3ccccn3)c(OC)c2)SC1=S	-3%	-17%	1%	-5%	/	0.28µM*
CCc1ccc(-n2c(C)cc(/C=N/NC(=O)OC)c2C)cc1	10µM*	?	-4%	-26%	-10%	?
Cc1cc(C)c(CSc2nnc(C)n3c2cc2occc23)c(C)c1	/	?	-10%	-22%	/	/
O=C(CSc1n[nH]c(-c2cc(Cl)ccc2Cl)n1)NCCN1C(=O)CSC1=O	7%	-4%	1%	-9%	16µM*	11%
C(=N\Nc1nc(Nc2ccccc2)nc(Nc2ccccc2)n1)/c1ccncc1	-16%	-1%	?	-2%	/	-3%
CCOC(=O)c1c(C)[nH]c(C(=O)/C(C#N)=C/c2ccc(OCC)cc2)c1C	-1%	?	4%	?	-16%	3.2µM*
Cc1ccc(NC(=S)N2CCOCC2)cc1	12%	-7%	-2%	-3%	-7%	-1%
Cc1cc(C(=O)NC(=S)Nc2ccccc2N2CCCC2)ccc1[N+](=O)[O-]	-6%	-17%	2%	?	-15%	?
COc1cccc(-c2nnc(SCC3CNC(=O)O3)n2-c2ccc(Cl)cc2)c1 (centres undefined)	10%	-11%	10%	-5%	/	0.63µM*
CC(=O)NN1C(=O)/C(=C/c2ccc(C(C)C)cc2)SC1=S	-5%	?	?	?	-30%	4µM*
Cc1ccc(CNC(=O)CCCN2C(=O)CCn3nc(-c4cccn4C)cc32)cc1	/	-10%	3%	-13%	/	/
CCOC(=O)c1nn(-c2ccc(F)cc2)c(-c2ccccc2)c1C(=O)c1ccccc1	6%	-10%	-6%	-22%	-23%	11µM*
O=C(c1cc2ncc(Br)cn2n1)N1CCN(C(=O)c2ccco2)CC1	-2%	-4%	4%	5%	-23%	25µM*
